“And” between values parts separate entries of the source, which are not always exact repeats. Equal values may be shown once. Results filed as inconclusive are left out. A call without a number means that no potency is given here. The source made the active and inactive calls. Calls come from the whole dose curve.
Potency is the fitted concentration of half-maximal effect.

A short description of the experiment: qHTS assay for small molecule disruptors of the mitochondrial membrane potential - cell viability (AID 720634).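 For activity change, negative = cytotoxicity: human HepG2 liver cancer cells.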 Note: nearly all actives have a fitted effect of over 20% in size. As to conditions: HepG2 viability, ATP luminescence (CellTiter-Glo), 1 h; series mostly up to 83.2 µM; activity change, negative = cytotoxicity: at the top concentration. The text has this:
U.S. Tox21 Program National Center for Advancing Translational Sciences [NCATS] NIH Chemical Genomics Center [NCGC] U.S. Environmental Protection Agency [EPA] National Institutes of Environmental Health Sciences [NIEHS] National Toxicology Program [NTP] U.S. Food and Drug Administration [FDA] Tox21 Assay Overview: Mitochondrial membrane potential (MMP), one of the parameters for mitochondrial function, is generated by mitochondrial electron transport chain that creates an electrochemical gradient by a series of redox reactions. This gradient drives the synthesis of ATP, a crucial molecule for various cellular processes. Measuring MMP in living cells is commonly used to assess the effect of chemicals on mitochondrial function; decreases in MMP can be detected using lipophilic cationic fluorescent dyes. […] The dye accumulates in the mitochondria of healthy cells as aggregates, with red fluorescence. The mitochondrial potential decreases and the dye could not accumulate in the mitochondria and remains in the cytoplasm in monomers, with green fluorescence. In addition to the mitochondrial potential assay, these cells were also used to test the cytotoxicity by determining the cell viability in the culture based on the quantitation of ATP present. The cytotoxicity was measured in the same assay well of MMP assay.
Tox21 Assay Protocol Summary: 2,000 HepG2 cells in 5 uL/well were dispensed into black, clear-bottom 1536-well plates using a Multidrop Combi (Thermo Scientific) dispenser. The assay plates were incubated for an overnight at 37 C to allow cells to attach to the wells, followed by the transfer of 23 nL compound or DMSO vehicle by a pin tool (Kalypsys). The plates were incubated for 1 hr at 37 C and 5% CO2, followed by the addition of 5 uL of 2X m-MPI dye into each well using Flying Reagent Dispenser (Aurora Discovery) and then CellTiter-Glo reagent was added at 4 uL/well and incubated 30 min at room temperature. Then luminescence intensity was quantified on a ViewLux CCD-based plate reader.
In general terms: Quantitative high-throughput screening tests each substance at several concentrations.
On to `O=C1NC(=O)C(c2ccccc2)(c2ccccc2)N1`, for which the Potency result is “inactive”. On the same count and under the same terms, in the case of `O=C1NS(=O)(=O)c2ccccc21` it was “inactive”; in that of `CC(C)C(=O)Nc1ccc([N+](=O)[O-])c(C(F)(F)F)c1`, 12.5 µM (active) and 27.3 µM (active); in that of `CCOC(N)=O`, “inactive”. Same read-out and setting: in the case of `C/C=C/C=C/C(=O)O` it was “inactive”; in that of `Cc1ncc([N+](=O)[O-])n1CCO`, “inactive”.

In the case of `CN(C)CCOC(C)(c1ccccc1)c1ccccn1` (stereo not given), the Potency result is “inactive”. On the same count and under the same terms, the result for `CN(C)C(=S)SC(=S)N(C)C` reads “inactive”. Turning to `Cc1ncc([N+](=O)[O-])n1C`, the Potency entry was “inactive”. The same measure, in the same setting: the result for `CC(=O)CC(c1ccccc1)c1c(O)c2ccccc2oc1=O` (stereo not given) reads “inactive”.

Regarding `CS(=O)(=O)OCCCCOS(C)(=O)=O`, the Potency entry is “inactive”. The same measure, in the same setting: in the case of `Cc1cc(=O)oc2cc(O)ccc12` it was “inactive”.

For `OC[C@H]1O[C@H](O[C@]2(CCl)O[C@H](CCl)[C@@H](O)[C@@H]2O)[C@H](O)[C@@H](O)[C@H]1Cl`, the Potency result is “inactive”. The same measure, in the same setting: the result for `CC/C(=C(\c1ccccc1)c1ccc(OCCN(C)C)cc1)c1ccccc1` reads 54.8 µM (active) and 61.1 µM (active); that for `F[B-](F)(F)F`, “inactive”.

In the case of `C=CCc1ccc(O)c(OC)c1`, the Potency entry was “inactive”. In the case of `C1=CC2C3C=CC(C3)C2C1` (stereo not given), the “activity change, negative = cytotoxicity” value is 14.2% (inactive). In the case of `NS(=O)(=O)O`, the Potency result was “inactive”. Take `CC(=O)Nc1c(I)c(NC(C)=O)c(I)c(C(=O)O)c1I`: the Potency entry was “inactive”. Still for that read-out and setting: in the case of `CCCc1cc(=O)[nH]c(=S)[nH]1` it was “inactive”. With `CC12CCC(CC1)C(C)(C)O2`, the Potency entry was “inactive”. Consider `COc1ccc2cc(S(=O)(=O)N[C@H](CC(=O)N[C@H](Cc3ccc(CN4[C@H](C)CCC[C@@H]4C)cc3)C(=O)N(C)C(C)C)c3ccc4c(c3)OCO4)ccc2c1`, for which the “activity change, negative = cytotoxicity” value was -13% (inactive). Turning to `Cc1c(C(=O)O)c(O)cc2c1C(=O)c1c(O)c([C@@H]3O[C@H](CO)[C@@H](O)[C@H](O)[C@H]3O)c(O)c(O)c1C2=O`, the Potency result was “inactive”.

Take `NC(=O)n1c(O)c(C(=O)c2cccs2)c2cc(Cl)ccc21`: the “activity change, negative = cytotoxicity” value is -15.1% (inactive). Take `CC1(C)O[C@@H]2C[C@H]3[C@@H]4CCC5=CC(=O)C=C[C@]5(C)[C@@]4(F)[C@@H](O)C[C@]3(C)[C@]2(C(=O)CO)O1`: the Potency entry was “inactive”. As to `CCCCNC(=O)NS(=O)(=O)c1ccc(C)cc1`, the Potency result was “inactive”. Regarding `O=CC(=O)c1ccccc1`, the “activity change, negative = cytotoxicity” value is 33.1% (inactive). In the case of `C[C@](N)(Cc1ccc(O)c(O)c1)C(=O)O`, the Potency entry is “inactive”.

On to `CC(=O)C(=O)O`, for which the Potency result is “inactive”.

On to `Nc1ccc([N+](=O)[O-])cc1O`, for which the “activity change, negative = cytotoxicity” value was -12% (inactive). As for `NC1CCCCC1`, the Potency entry is “inactive”.

For `CN(C)CCOC(c1ccccc1)c1ccccc1`, the Potency result was “inactive”. Regarding `Nc1ccc(O)c([N+](=O)[O-])c1`, the “activity change, negative = cytotoxicity” value is -18.8% (inactive). Take `COc1ccc(C(Cl)=C(c2ccc(OC)cc2)c2ccc(OC)cc2)cc1`: the Potency entry is “inactive”.

Take `COc1cccc(O)c1O`: the “activity change, negative = cytotoxicity” value is 18.5% [at 95.3 µM] (inactive).

In the case of `CCCCC(CC)C(=O)O` (stereo not given), the Potency result is “inactive”. On the same count and under the same terms, the result for `Cn1c(=O)c2c(ncn2C)n(C)c1=O` reads “inactive”; that for `C=C(C)C(=O)OCC(C)O` (stereo not given), “inactive”. For `CN(C)C(=O)Nc1ccc(Cl)c(Cl)c1`, the Potency result was “inactive”. Take `COc1ccc2c(c1)c(CC(=O)O)c(C)n2C(=O)c1ccc(Cl)cc1`: the Potency entry is “inactive”.

Source of the values: PubChem BioAssay (Tox21).
